Compound activity from PubChem BioAssay.
The list is not random: actives were taken first. Their share in the collection is about 7.3%.
VACV mCherry inh – qHTS for Stage-Specific Inhibitors of Vaccinia Orthopoxvirus: mCherry Reporter Primary qHTS. 310,000 compounds, 0.63% hits. Vaccinia virus mCherry reporter infection, fluorescence. Potency, µM (top dose mostly 36.5 µM), inactives show at the highest dose activity change, negative = inhibition, usual class: inhibitors. AID 720579, 2013; calls by dose curve; tested in A549 cells; also: potency is read from the fitted curve at half-maximal effect; nearly all actives have a fitted effect of over 35% in size
HCMV antiviral – qHTS Assay for inhibitors of the human cytomegalovirus (HCMV); HFF cells, HCMV-luciferase reporter, 72 h; hits give low values; activity change, negative = inhibition, % at 57.5 µM; 410,000 compounds, 4.5% hits; AID 1259415, 2018; in the data active = activity change below about -60%; inconclusive = no clear call, values can overlap the other calls; inactive = above about -39%
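Steps: HFFs plated, 16 h 37C; compounds added; HCMV-luciferase added to MOI 1 PFU/cell; 72 h 37C; OneGlo reagent, 5 min room temperature; luminescence read, normalized to controls.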
FMDV antiviral – High Throughput Screening for Foot and Mouth Disease Virus Antivirals; FMDV antiviral cell-based qHTS; Potency, µM (highest dose often 57.9 µM), for the others: top-dose activity change, negative = inhibition, most hits filed as inhibitors; 410,000 compounds, 1.2% hits; calls by dose curve; tested in HEK293T cells; also: read-out not given here; potency is read from the fitted curve at half-maximal effect; nearly all actives have a fitted effect of over 45% in size
HCV inh – qHTS Assay for Inhibitors of Hepatitis C Virus (HCV); Huh7.5.1 HCVcc-Cre infection, luciferase reporter, 44 h; Potency, µM (highest dose often 41.8 µM), without a hit: at the highest dose activity change, negative = inhibition, most hits filed as inhibitors; 340,000 compounds, 3.4% hits; active = well fitted inhibition curve with a large enough effect; inconclusive = small, poorly fitted or top-dose-only effect, or another doubt; inactive = no such curve, though single readings can be large or run the other way; also: potency is read from the fitted curve at half-maximal effect
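1,000 cells/well; 4 h culture; + compound; + HCVcc-Cre (~0.5 moi); 44 h; luciferase substrate, RT 15 min; read 15 sec.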
VACV Venus inh – qHTS for Stage-Specific Inhibitors of Vaccinia Orthopoxvirus: Venus Reporter Primary qHTS; 330,000 compounds, 0.46% hits; Potency, µM (top dose mostly 36.5 µM), for the others: at the highest dose activity change, negative = inhibition, most hits filed as inhibitors; Vaccinia virus Venus reporter expression, fluorescence; calls by dose curve; tested in A549 cells; also: potency is read from the fitted curve at half-maximal effect; nearly all actives have a fitted effect of over 30% in size
The depositor's hits bear a star; i = inactive; ? = inconclusive; nt = no result shown; [ ] = remark or other dose. % is scaled to controls: 0 for no effect and ±100 for the full control effect.

SMILES | VACV mCherry inh | HCMV antiviral | FMDV antiviral | HCV inh | VACV Venus inh
Cc1[nH]nc(-c2ccc(O)cc2O)c1-c1ccc(Cl)cc1 | nt | -71.5* | ? | ? | nt
CCC[C@H]1[C@@H](NS(=O)(=O)c2ccc(C)cc2)CC[C@@]23CCCN2C(=O)CCC[C@@H]13 | nt | -102.7* | nt | nt | nt
CC(=O)Nc1c(C)nn(-c2ccccc2)c1N1CCC(C(=O)Nc2cccc(C(F)(F)F)c2)CC1 | 2.4%[7.34 µM] | -16.4 | -24.0% | nt | -2.2%[7.34 µM]
CC(C)c1ccc(NC(=O)N2CCc3nc(NCc4cccc(Oc5ccccc5)c4)ncc3C2)cc1 | -13.0% | -86.6* | -34.3% | nt | -25.6%
COCCNC(=S)Nc1cccc2cnccc12 | i | -35.5 | -0.6% | ? | -15.8%
O=C(N/N=C/c1ccc(O)c(O)c1)c1ccc(CSc2cccc3cccnc23)cc1 | -6.6% | -13.2 | -9.9% | 15.8µM* | -8.7%
COc1ccccc1/C=C/c1nc2ccccc2n1C(C)C | -29.4% | 70.6 | 12.5% | nt | -16.8%
Cc1ccc(C)c(N2CCN(C(=O)CN3C(=O)COc4ccc(S(=O)(=O)N5CCCC5)cc43)CC2)c1 | -0.6% | -8.1 | -27.4% | nt | 3.6%
CCOc1ccc2nc3cc(N=Nc4ccc(N)nc4N)ccc3c(N)c2c1 | -1.4% | nt | -8.6% | 11.2µM* | -4.9%
COc1ccc(N(C(=O)c2ccc(C(C)(C)C)cc2)S(=O)(=O)c2ccc(Cl)cc2)cc1 | -14.6% | -17.2 | 3.1% | nt | -4.1%
O=C(NC1C2CCCC1CN(C1CC1)C2)c1ccc(Cl)cc1 (stereo unspecified) | nt | -63.9* | ? | ? | nt
C1=Cc2ccccc2/C1=C/c1ccc2c(c1)OCO2 | -13.6% | nt | nt | nt | -5.2%
Cc1cc(/C=C2/SC(=S)N(c3ccc([N+](=O)[O-])cc3)C2=O)c(C)n1-c1cccnc1 | nt | -83.1* | ? | 2.51µM* | nt
COc1cc(CN2CCC3(CC2)c2ccccc2[C@@H](NC(=O)c2ccccc2OC)[C@@H]3O)ccc1F | -23.0% | nt | ? | nt | -23.8%
Cc1cc(C(=O)COC(=O)CNC(=O)c2ccccc2)c(C)n1CC1CCCO1 (stereo unspecified) | i | -14.4 | 15.8µM* | 0.6% | -0.7%
COc1ccc(NC(=O)c2ccc3c(c2)S(=O)(=O)c2ccccc2C3=O)cc1 | -12.5% | -62.8* | -16.6% | 2.7% | 3.2%
CCC[C@H]1[C@@H](NS(=O)(=O)c2cccc([N+](=O)[O-])c2)CC[C@@]23CCCN2C(=O)CCC[C@@H]13 | nt | 18.4 | nt | nt | nt
O=C(COC(=O)CNC(=O)C1CCCCC1)NC1CCCC1 | i | nt | nt | nt | -7.2%
OC(COCc1ccccc1)Cn1cnc2ccccc21 (stereo unspecified) | nt | -21.7 | 7.4% | 1.7% | nt
COc1ccc(C(=O)Nc2ccc3nc(N4CCC(C)CC4)cc(C)c3c2)cc1 | -14.3% | -27.8 | 31.6µM* | nt | -12.4%
COc1ccc(NC(=O)CSc2ccc3nc(-c4ccccc4)cn3n2)c(OC)c1 | -25.8% | 10.0 | -19.8% | nt | -16.8%
O=C(NCCCN1CCN(c2ccccc2F)CC1)c1ccc2nc(Cc3ccccc3)oc2c1 | -25.5% | -2.8 | ? | nt | -29.4%
Cc1ccn2c(Nc3ccc(C(C)C)cc3)c(-c3cccs3)nc2c1 | -22.6% | -1.2 | 7.8% | nt | -21.5%
CC(C)c1nn2c(=O)cc(COC(=O)c3cccc(NC(=O)c4ccccc4F)c3)nc2s1 | -0.5% | 44.4 | -5.6% | nt | -18.3%
COc1ccc(/C=C/C(=O)c2ccc3c4c(cccc24)CC3)cc1 | ? | 7.4 | 7.2% | ? | ?
SMILES | VACV mCherry inh | HCMV antiviral | FMDV antiviral | HCV inh | VACV Venus inh
CN(C)S(=O)(=O)Oc1cccc(C(=O)Nc2ccccc2Cl)c1 | nt | 8.9 | -7.6% | -9.3% | nt
Cc1ccc(Cl)cc1N1CCN(C(=O)C2CCN(S(=O)(=O)Cc3ccccc3)CC2)CC1 | -10.8% | -12.4 | ? | nt | 1.2%
COc1ccc(C(=O)c2cc([N+](=O)[O-])ccc2N2CCOCC2)cc1 | ? | -99.1* | -11.6% | ? | ?
Cc1cc(C)c(-c2csc(NC(=O)/C=C/c3cccs3)n2)c(C)c1 | ? | -100.1* | ? | 10µM* | ?
CCOCc1cc(=O)[nH]c(SC)n1 | i | -60.1* | -1.9% | 12.2% | -9.0%
CCOc1cc(Br)cc(/C=N/NC(=O)c2cccnc2)c1O | 7.08µM* | 19.9 | ? | ? | ?
C[C@]12CCC3C(CC[C@H]4C[C@@H](O)CC[C@]34C)[C@H]1C=CC2=O (stereo partly specified) | ? | 0.0 | 20µM* | -10.6% | ?
Cc1ccc(-n2ncc3c(N4CCCCCC4)ncnc32)cc1 | -8.2% | -99.2* | 20µM* | nt | 6.0%
CC(=O)c1sc(N/N=C\c2c(O)ccc3ccccc23)nc1C | ? | -74.9* | -5.5% | ? | 25.3%
CCN(CC)c1ccc(NC(=O)CNCc2ccccc2Cl)c(C)c1 | ? | -102.6* | 10.2% | -29.1% | -22.2%
COc1ccc(CNC(=O)C2CCN(S(=O)(=O)Cc3ccccc3)CC2)cc1 | -8.5% | 13.6 | -19.3% | nt | -2.4%
CC(C)c1ccc(NC(=O)N2CCc3ccccc3C2)cc1 | i | 47.9 | 39.5% | -25.1% | -19.6%
CC(C)(C)c1ccc(NC(=O)c2ccc3c(c2)S(=O)(=O)c2ccccc2C3=O)cc1 | i | 21.3 | -19.8% | 10.0% | -17.5%
O=C(Nc1ccc(N2CCCCC2)cc1)c1ccc2c(c1)OCCO2 | nt | -91.1* | -21.6% | ? | nt
CN1CCSc2ccc(C(=O)Nc3ccc(Cl)cc3)cc21 | -1.9% | 24.5 | 73.1% | -25.7% | 3.2%
Cc1cc(C(=O)Nc2nc3c(s2)CCCC3)cs1 | nt | 85.9 | -24.2% | 12.6µM* | nt
c1ccc(NC2C(c3ccccc3)=Nc3ccccc3-n3nnnc32)cc1 (stereo unspecified) | nt | 3.5 | nt | nt | nt
Cc1cc(C)c(C)c(S(=O)(=O)N2CCC(C(=O)NNC(=O)c3ccccc3O)CC2)c1C | ? | -24.3 | 0.4% | 7.08µM* | ?
CCc1ccccc1NC(=O)Cn1nc(C)c2nn(-c3ccc(Cl)cc3)c(C)c2c1=O | -25.9% | 53.7 | ? | nt | -13.0%
Cc1ccc(-c2nn(-c3ccc(F)cc3F)c3c2cnc2c(F)cccc23)cc1 | -2.8% | 20.2 | 5.9% | nt | -10.6%
Cc1sc2ncnc(N3CCC(C(=O)NNC(=O)COc4ccccc4Cl)CC3)c2c1C | ? | -32.8 | 35.5µM* | ? | -23.4%
Cc1cc(Br)ccc1NC(=O)CN(C)C(=O)C1CCN(c2ncnc3sc(C)c(C)c23)CC1 | ? | -83.4* | ? | 10µM* | ?
